High-throughput results as filed in PubChem BioAssay.
ALR H2O2 inh: human ALR oxidase inhibition via reduced H2O2. AID 485317. P55789. inhibition, % (concentration not given with the values). 3.8% of 290,000 active. purified ALR, DTT oxidation, H2O2 HRP-luminol luminescence;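 active means mean replicate inhibition above about 79%, with every replicate also reaching it, limit read from the data; inconclusive means only one of the two criteria met; inactive means mean below limit and not every replicate reaching it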
CASP6 VEID inh: caspase-6 (human) enzyme inhibition; P55212; purified caspase-6, Z-VEID-R110 cleavage fluorescence; inhibition, % at 12.5 µM; 0.53% of 350,000 active;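 active means mean inhibition across replicates at least about 35%, with every replicate also reaching that limit, limit read from the data; inconclusive means only one of the two criteria met; inactive means neither criterion met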;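 further: 0% = median of neutral control wells and 100% = no fluorescence left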
CFTR F508del cor: correctors of CFTR F508del function in bronchial epithelial cells; CFBE cells, YFP halide quenching; stimulated with forskolin plus potentiator P3; % fluorescence drop versus neutral controls; activity (quench increase), % at 7.58 µM; 0.36% of 350,000 active; AID 720511;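 active means mean added fluorescence quench of at least 8% versus neutral control, with both replicates also reaching 8%; inconclusive means only one of the mean or replicate conditions met; inactive means mean below 8% and not both replicates reaching 8%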;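 further: cells transiently co-express mutant CFTR-F508del with the halide-sensitive YFP; corrector assay measuring rescue of mutant channel to the surface after 24 h compound exposure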
HIV Env fusion: blocks HIV Env-driven cell-cell fusion. AID 651610. 1.1% of 360,000 active. HeLa-JRFL Env/CEM21 cell fusion, luciferase. inhibition, % at 12.3 µM;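 active means mean replicate inhibition score of at least 50 and every replicate individually at or above 50; inconclusive means only one of the two criteria met; inactive means mean below 50 and not all replicates reaching 50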;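 further: 0% = plate neutral controls and 100% = maraviroc near 300 nM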
NSD2 HMT inh: NSD2 (human) methyltransferase inhibition; O96028; NSD2 peptide methylation, AlphaScreen, 120 min; inhibition, % at 12.5 µM; 0.54% of 310,000 active; AID 743445; in the data active means inhibition above about 50%
PglD inh: blocks C. jejuni PglD acetyltransferase activity | purified PglD enzyme, DTNB colorimetric CoA detection | inhibition, % at 12.5 µM | 0.098% of 360,000 active | AID 602405; in the data active means inhibition above about 16%, passing the limit was not always enough; inconclusive means no clear call, values can overlap the other calls
An asterisk follows results filed as active; ? = inconclusive; · = no result shown; [ ] = remark or other dose. Rows were chosen to be rich in hits. Some 4.1% of all compounds tested hit in one or more screens of this group.

SMILES	ALR H2O2 inh	CASP6 VEID inh	CFTR F508del cor	HIV Env fusion	NSD2 HMT inh	PglD inh
CC(C)c1ccc(NC2CCCN(C(=O)CN3CCOC3=O)C2)cc1 (configuration not stated)	72	-1	0	·	1	0
Cc1ccc(NC2CCCN(C(=O)c3ccc4[nH]ccc4c3)C2)cc1C (configuration not stated)	88*	-1	0	7	15	-5
CC(C)c1nnc(NC(=O)CCS(=O)(=O)c2nc(-c3cccs3)cc(C(F)(F)F)n2)s1	53	·	·	85*	·	·
CCN(CC)c1ccc(CN(C(=O)c2cccs2)C2CCS(=O)(=O)C2)cc1 (configuration not stated)	99*	·	2	37	33	·
O=C(Nc1ccc(O)cc1)/C(=C\c1cccs1)NC(=O)c1ccccc1	100*	4	-1	·	2	·
COc1ccc(-n2c(SCC(=O)Nc3nccs3)nc3sc4c(c3c2=O)CCN(C)C4)cc1	99*	·	·	·	1	11
COc1ccc(/C=C2\N=C3CCCCCN3C2=O)cc1OC	-36	·	·	-34	-1	-6
Cc1cc(-c2nnc(SCC(=O)Nc3nc(-c4ccccc4)cs3)o2)no1	99*	3	-2	-60	-2	1
C[C@@H]1CN([C@@H](C)CO)C(=O)Cc2cc(NS(=O)(=O)c3ccc(Cl)cc3)ccc2O[C@@H]1CN(C)S(=O)(=O)c1ccccc1	·	0	1	7[16.7 µM]	·	-1
Cc1ccc(-c2ccc3c(c2)O[C@@H](CN(C)C(=O)Nc2ccc(C(F)(F)F)cc2)[C@H](C)CN([C@@H](C)CO)S3(=O)=O)cc1	·	-1	7	15[16.7 µM]	·	-2
Nc1ccc2nc(N)sc2c1	·	1	-2	-7	2	-1
O=c1oc2ccccc2n1CSC1=NCCS1	99*	·	·	·	1	-7
NS(=O)(=O)c1ccc(NNC(=O)c2ccccc2)cc1	-8	2	-1	-1	0	0
O=C(C1CC1)N1CCN=C1SCc1ccccc1Cl	99*	1	-1	9	·	-4
CCOc1ccc(NC(=S)NN2C(C)CCCC2C)cc1 (configuration not stated)	-7	·	·	-8	1	2
C[C@H](NC(=O)C[C@@H]1CC[C@@H](NC(=O)Cc2ccccn2)[C@H](CO)O1)c1ccccc1	·	1	3	-17[16.7 µM]	·	0
N#C/C(=C\c1ccncc1)C(=O)Nc1ccc(C(=O)O)cc1	95*	20	-4	-17	-1	·
COc1ccc(/C=N/NC(=O)c2cccc(Br)c2)cc1CSc1ccccn1	-3	·	·	·	-1	·
CC(C)(C)c1nc(C(C)(C)C)c(Br)c(=O)[nH]1	-4	-1	2	72*	-1	·
S=c1[nH]nc(-c2ccc(Cl)cc2Cl)n1-c1ccc(Cl)cc1	94*	4	0	-6	4	3
C#CCN1C(=O)S/C(=C\c2ccc(-c3ccc(C(=O)O)cc3C)o2)C1=O	90*	58*	0	-117	12	4
Cc1ccccc1CSCCNC(=O)CSCc1ccc([N+](=O)[O-])cc1	99*	·	·	?	-2	1
Nc1nccnc1C(=O)OCC(=O)C12CC3CC(CC(C3)C1)C2	1	-3	1	-20	0	-2
C[C@@H]1CN([C@H](C)CO)C(=O)Cc2cc(NS(=O)(=O)c3ccc(Cl)cc3)ccc2O[C@H]1CN(C)Cc1ccc(Cl)c(Cl)c1	·	·	-2	5[16.7 µM]	·	-3
C/C(=N\NC(=O)c1cc(O)ccc1O)c1cccc(NC(=O)c2cccc(Cl)c2)c1	90*	39*	1	-38	13	6
SMILES	ALR H2O2 inh	CASP6 VEID inh	CFTR F508del cor	HIV Env fusion	NSD2 HMT inh	PglD inh
Cc1ccc(C)c(-n2c(-c3csc(C)c3C)n[nH]c2=S)c1	89*	·	·	10	1	0
C[C@H]1CN([C@@H](C)CO)C(=O)c2cc(C#CCc3ccccc3)cnc2O[C@H]1CN(C)Cc1ccc(C(=O)O)cc1	·	4	3	-4[16.7 µM]	·	1
CCC(=O)N(C)C[C@@H]1[C@@H](c2ccc(C3=CCCCC3)cc2)[C@H](CO)N1C(C)=O	·	·	-2	·	·	8
COc1ccc(-c2nc(CS(=O)(=O)CC(=O)NCc3ccccc3OC)c(C)o2)cc1	99*	0	0	5	0	1
C[C@H]1CN([C@@H](C)CO)C(=O)c2cc(-c3cncnc3)cnc2O[C@@H]1CN(C)C(=O)Cc1cccnc1	·	-2	0	-25[16.7 µM]	·	6
C[C@H](CO)N1C[C@H](C)[C@H](CN(C)S(=O)(=O)c2ccc(Cl)cc2)Oc2ccc(NS(=O)(=O)c3ccccc3)cc2CC1=O	·	·	0	55*[16.7 µM]	·	2
Cn1c(SCC(=O)Nc2ccccc2F)nc2c(c1=O)SCC2	88*	-1	-1	22	0	-3
Cc1ccc(C(=O)CC(C(=O)O)c2cn(CCC#N)c3ccccc23)cc1 (configuration not stated)	96*	5	-1	-4	·	-4
C[C@H](CO)N1C[C@H](C)[C@H](CN(C)C(=O)Nc2ccccc2)Oc2cc(C#CC3(O)CCCC3)ccc2S1(=O)=O	·	-3	-2	-3[16.7 µM]	·	1
O=C(C1CCOCC1)N1CC(=O)N2[C@H](CO)[C@H](c3ccc(C#CC4CCCC4)cc3)[C@H]2C1	·	0	5	·	·	·
COC(=O)CN1C(=O)C(O)(CC(=O)c2ccc(Br)cc2)c2ccccc21 (configuration not stated)	96*	1	0	-10	·	-6
CO[C@@H]1CN(C)C(=O)c2cc(NC(C)=O)ccc2OC[C@@H](C)N(Cc2cccc(F)c2)C[C@H]1C	·	0	0	7[16.7 µM]	·	0
O=C(O)CCc1ccc(-c2ccc(F)cc2)n1NC(=O)c1ccco1	12	·	·	·	2	1
CCOC(=O)CC1C(=O)NCCN1S(=O)(=O)c1ccccc1 (configuration not stated)	-6	-2	·	8	-5	·
CCOc1cc(/C=C2\SC(=S)N(NC(=O)c3cccnc3)C2=O)ccc1O	99*	7	1	3	·	-5
O=C(O)C[C@H]1C[C@H]2c3cc(NC(=O)c4ccc5c(c4)OCO5)ccc3O[C@H]2[C@H](CO)O1	·	1	-1	-10[16.7 µM]	·	0
Nc1ccn(C2OC(COC(=O)C34CC5CC(CC(C5)C3)C4)C(O)C2O)c(=O)n1 (configuration not stated)	·	-1	5	68*	0	·
